Measurements taken from the supplement of paper PMC9694430.
Where “and” joins values, the source holds several entries; their conditions need not be identical. Equal values may be shown once. Where a name gives a salt, the structure may show the parent alone.

System: T1, LOC_OS04G38480-cb003
T1 sequence (whole entry): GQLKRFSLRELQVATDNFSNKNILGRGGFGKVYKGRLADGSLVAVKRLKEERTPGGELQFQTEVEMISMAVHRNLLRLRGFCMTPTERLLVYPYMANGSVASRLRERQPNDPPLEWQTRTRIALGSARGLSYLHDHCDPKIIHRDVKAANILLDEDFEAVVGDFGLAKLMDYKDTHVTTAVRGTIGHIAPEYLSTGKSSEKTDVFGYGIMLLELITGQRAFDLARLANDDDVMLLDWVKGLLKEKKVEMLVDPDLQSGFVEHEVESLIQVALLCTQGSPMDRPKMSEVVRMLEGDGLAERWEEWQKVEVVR
Test: thermal shift delta Tm vs DMSO control; higher = stronger stabilization (binding)
Conditions: 12.5 µM; protein concentration 2 µM
Method in brief: (§1)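 Purified, E. coli-expressed rice kinase domain constructs were tested by differential scanning fluorimetry in 96-well plates: 19.5 μl of 2 μM kinase in 100 mM potassium phosphate pH 7.5, 150 mM NaCl, 10% glycerol, 5 × SYPRO Orange, plus compound in DMSO. Fluorescence was read from 25°C to 95°C at 0.05°C/s. Melting temperatures came from Boltzmann fits, and the shift is the triplicate mean relative to protein with DMSO alone.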

| Compound | thermal shift delta Tm |
| --- | --- |
| Cc1cnc(-c2cnc(NCCNc3ccc(C#N)cn3)nc2-c2ccc(Cl)cc2Cl)[nH]1 | 0.39 °C and 1.23 °C |
| CCN(CC)CCCCNc1ncc2cc(-c3cc(OC)cc(OC)c3)c(NC(=O)NC(C)(C)C)nc2n1 | 0.83 °C |
| Cn1cc(-c2ccc3nnc(C(F)(F)c4ccc5ncccc5c4)n3n2)cn1 | 0.98 °C |
| O=C(c1ccc(/C=C/c2n[nH]c3ccccc23)cc1)N1CCNCC1 | 2.61 °C |
| CN(C)C[C@@H]1CCn2cc(c3ccccc32)C2=C(C(=O)NC2=O)c2cn(c3ccccc23)CCO1 | 2.42 °C |
| CC1=C(C(=O)Nc2ccc3[nH]ncc3c2)C(c2ccc(F)cc2)NC(=O)N1 (stereo unspecified) | 1.84 °C |
| CCc1cc(Nc2nccc(-c3c(-c4ccc(OC)c(C(=O)Nc5c(F)cccc5F)c4)nc4ccccn34)n2)c(OC)cc1N1CCC(N2CCN(S(C)(=O)=O)CC2)CC1 | 0.7 °C |
| CNS(=O)(=O)Nc1nccc(Cc2c(C)c3ccc(Oc4ncccn4)cc3oc2=O)c1F | 0.35 °C |
| CCn1c(=O)c(-c2cc[nH]n2)cc2c(C)nc(N)nc21 | 0.82 °C |
| COc1cc(F)c(F)c(Nc2ccc(I)cc2F)c1NS(=O)(=O)C1(C[C@H](O)CO)CC1 [Refametinib (RDEA119, Bay 86-9766)] | 0.79 °C |
| Cc1cc(C(=O)NOCCO)c(Nc2ccc(I)cc2F)n(C)c1=O | 0.64 °C |
| O=C(c1cccc(Cl)c1F)N1CCN(Cc2cccc(Nc3nccs3)n2)CC1 | 2.88 °C |
| CC(C)n1nc(-c2ccc3oc(N)nc3c2)c2c(N)ncnc21 | 0.87 °C |
| C=CC(=O)Nc1cccc(Sc2nc(Nc3ccc(N4CCN(C)CC4)cc3)ncc2Cl)c1 | 1.07 °C |
| CC(C)n1ncnc1-c1cn2c(n1)-c1ccc(O[C@@H](C)C(N)=O)cc1OCC2 | 0.74 °C |
| Cc1ccc(NC(=O)c2ccc(CN3CCN(C)CC3)cc2)cc1Nc1nccc(-c2cccnc2)n1 [Imatinib (STI571)] | 0.88 °C |
| CCN(CC)CCCC(C)Nc1nc(C)cc(Nc2ccc3nc(C)cc(N)c3c2)n1 (stereo unspecified) | 0.87 °C |
| Cn1c(Nc2ccc(C(F)(F)F)cc2)nc2cc(Oc3ccnc(-c4ncc(C(F)(F)F)[nH]4)c3)ccc21 | 4.08 °C |
| Cc1c(NC(=O)c2ccc(C(C)(C)C)cc2)cccc1-c1cn(C)c(=O)c(Nc2ccc(C(=O)N3CCOCC3)cc2)n1 | 0.87 °C |

| Compound | thermal shift delta Tm |
| --- | --- |
| CNC(=O)c1cccc(-c2ccc3c(N4CCOC[C@@H]4C)nc(N4CCOC[C@@H]4C)nc3n2)c1 [Vistusertib (AZD2014)] | 0.96 °C |
| CCS(=O)(=O)c1cccc(-c2cc(C(=O)NC3CCN(C)CC3)c(C)c3[nH]c4ncc(C)cc4c23)c1 | 3.14 °C |
| CCCCNc1ncc(C(=O)NCc2ccc(-n3ccnc3)cc2)c(NC2CCC(O)CC2)n1 (stereo unspecified) | 2.91 °C |
| C=C(C)[C@@H]1CC[C@]2(C)CC[C@]3(C)[C@H](CC[C@@H]4[C@@]5(C)CC[C@H](O)C(C)(C)[C@@H]5CC[C@]43C)[C@@H]12 [Lupeol] | 3.02 °C |
| O=C(O[C@@H]1Cc2c(O)cc(O)cc2O[C@@H]1c1cc(O)c(O)c(O)c1)c1cc(O)c(O)c(O)c1 [(-)-Epigallocatechin Gallate] | 2.43 °C |
| CC[C@H](CO)Nc1nc(NCc2ccccc2)c2ncn(C(C)C)c2n1 [Roscovitine (Seliciclib,CYC202)] | 0.99 °C |
| COc1ccc([C@@H]2OC[C@H]3[C@@H]2CO[C@@H]3c2ccc(O[C@@H]3O[C@H](CO)[C@@H](O)[C@H](O)[C@H]3O)c(OC)c2)cc1OC [Forsythin] | -0.32 °C |
| COc1cc2c(Oc3ccc(NC(=O)C4(C(=O)Nc5ccc(F)cc5)CC4)cc3F)ccnc2cc1OCCCN1CCOCC1 | 3.42 °C |
| N#Cc1c(NC(=O)c2cccc3ccccc23)sc2c1CCCC2 [JNK Inhibitor IX] | 1.73 °C |
| C#Cc1cccc(Nc2ncnc3cc4c(cc23)OCCOCCOCCO4)c1 [Icotinib] | 3.08 °C |
| CN1CCN(Cc2ccc(NC(=O)Nc3ccc(Oc4ccnc(N)n4)cc3)cc2C(F)(F)F)CC1 | 2.07 °C |
| N[C@@H]1CCCN(c2c(/C=C3\SC(=O)NC3=O)cccc2-c2ccccc2)C1 | 0.39 °C |
| Cc1c[nH]c(/C=C2\C(=O)Nc3ccccc32)c1CCC(=O)O | 3.46 °C |
| N=C(N)NC(=N)NCCc1ccccc1 [Phenformin HCl] | 0.97 °C |
| Cc1cc(C)c(/C=C2\C(=O)Nc3ccccc32)[nH]1 [Semaxanib (SU5416)] | 2.87 °C |
| Nc1nc(N)c2nc(-c3cccc(O)c3)c(-c3cccc(O)c3)nc2n1 | 1.12 °C |
| COc1cc(Nc2ncc3c(n2)-c2ccc(Cl)cc2C(c2c(F)cccc2OC)=NC3)ccc1C(=O)O [Alisertib (MLN8237)] | 0.2 °C |
| O=C(Nc1cccnc1)c1cc(-c2ccnc(F)c2)ccc1OCc1ccccc1 | 1.76 °C |
| Nc1ncnc2n[nH]c(Nc3ccc(F)cc3)c12 | 0.62 °C |

System: T2, LOC_OS04G41100-cb001
T2 sequence (whole entry): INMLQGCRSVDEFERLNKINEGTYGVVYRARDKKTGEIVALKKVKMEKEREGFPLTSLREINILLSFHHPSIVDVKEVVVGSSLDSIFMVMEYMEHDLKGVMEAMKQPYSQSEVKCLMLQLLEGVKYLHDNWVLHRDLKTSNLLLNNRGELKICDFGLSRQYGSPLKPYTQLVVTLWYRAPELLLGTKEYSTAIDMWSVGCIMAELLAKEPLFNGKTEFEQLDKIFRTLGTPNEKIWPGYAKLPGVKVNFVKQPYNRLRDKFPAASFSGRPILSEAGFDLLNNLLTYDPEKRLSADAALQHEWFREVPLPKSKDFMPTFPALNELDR
Test: as above
Conditions: 12.5 µM; protein concentration 2 µM
Method in brief: as §1

| Compound | thermal shift delta Tm |
| --- | --- |
| Cc1cnc(-c2cnc(NCCNc3ccc(C#N)cn3)nc2-c2ccc(Cl)cc2Cl)[nH]1 | 0.54 °C and 0.66 °C |
| CCN(CC)CCCCNc1ncc2cc(-c3cc(OC)cc(OC)c3)c(NC(=O)NC(C)(C)C)nc2n1 | 0.46 °C |
| Cn1cc(-c2ccc3nnc(C(F)(F)c4ccc5ncccc5c4)n3n2)cn1 | 0.6 °C |
| O=C(c1ccc(/C=C/c2n[nH]c3ccccc23)cc1)N1CCNCC1 | 0.96 °C |
| CN(C)C[C@@H]1CCn2cc(c3ccccc32)C2=C(C(=O)NC2=O)c2cn(c3ccccc23)CCO1 | 0.73 °C |
| CC1=C(C(=O)Nc2ccc3[nH]ncc3c2)C(c2ccc(F)cc2)NC(=O)N1 (stereo unspecified) | 0.33 °C |
| CCc1cc(Nc2nccc(-c3c(-c4ccc(OC)c(C(=O)Nc5c(F)cccc5F)c4)nc4ccccn34)n2)c(OC)cc1N1CCC(N2CCN(S(C)(=O)=O)CC2)CC1 | 0.67 °C |
| CNS(=O)(=O)Nc1nccc(Cc2c(C)c3ccc(Oc4ncccn4)cc3oc2=O)c1F | 0.2 °C |
| CCn1c(=O)c(-c2cc[nH]n2)cc2c(C)nc(N)nc21 | 0.15 °C |
| COc1cc(F)c(F)c(Nc2ccc(I)cc2F)c1NS(=O)(=O)C1(C[C@H](O)CO)CC1 [Refametinib (RDEA119, Bay 86-9766)] | 0.72 °C |
| Cc1cc(C(=O)NOCCO)c(Nc2ccc(I)cc2F)n(C)c1=O | 0.58 °C |
| O=C(c1cccc(Cl)c1F)N1CCN(Cc2cccc(Nc3nccs3)n2)CC1 | 0.42 °C |
| CC(C)n1nc(-c2ccc3oc(N)nc3c2)c2c(N)ncnc21 | 0.38 °C |
| C=CC(=O)Nc1cccc(Sc2nc(Nc3ccc(N4CCN(C)CC4)cc3)ncc2Cl)c1 | 1.47 °C |
| CC(C)n1ncnc1-c1cn2c(n1)-c1ccc(O[C@@H](C)C(N)=O)cc1OCC2 | 0.13 °C |
| Cc1ccc(NC(=O)c2ccc(CN3CCN(C)CC3)cc2)cc1Nc1nccc(-c2cccnc2)n1 [Imatinib (STI571)] | 0.5 °C |
| CCN(CC)CCCC(C)Nc1nc(C)cc(Nc2ccc3nc(C)cc(N)c3c2)n1 (stereo unspecified) | 0.23 °C |
| Cn1c(Nc2ccc(C(F)(F)F)cc2)nc2cc(Oc3ccnc(-c4ncc(C(F)(F)F)[nH]4)c3)ccc21 | 1.82 °C |
| Cc1c(NC(=O)c2ccc(C(C)(C)C)cc2)cccc1-c1cn(C)c(=O)c(Nc2ccc(C(=O)N3CCOCC3)cc2)n1 | 0.43 °C |

| Compound | thermal shift delta Tm |
| --- | --- |
| CNC(=O)c1cccc(-c2ccc3c(N4CCOC[C@@H]4C)nc(N4CCOC[C@@H]4C)nc3n2)c1 [Vistusertib (AZD2014)] | 0.11 °C |
| CCS(=O)(=O)c1cccc(-c2cc(C(=O)NC3CCN(C)CC3)c(C)c3[nH]c4ncc(C)cc4c23)c1 | 0.65 °C |
| CCCCNc1ncc(C(=O)NCc2ccc(-n3ccnc3)cc2)c(NC2CCC(O)CC2)n1 (stereo unspecified) | 0.89 °C |
| C=C(C)[C@@H]1CC[C@]2(C)CC[C@]3(C)[C@H](CC[C@@H]4[C@@]5(C)CC[C@H](O)C(C)(C)[C@@H]5CC[C@]43C)[C@@H]12 [Lupeol] | 0.47 °C |
| O=C(O[C@@H]1Cc2c(O)cc(O)cc2O[C@@H]1c1cc(O)c(O)c(O)c1)c1cc(O)c(O)c(O)c1 [(-)-Epigallocatechin Gallate] | 1.15 °C |
| CC[C@H](CO)Nc1nc(NCc2ccccc2)c2ncn(C(C)C)c2n1 [Roscovitine (Seliciclib,CYC202)] | 0.53 °C |
| COc1ccc([C@@H]2OC[C@H]3[C@@H]2CO[C@@H]3c2ccc(O[C@@H]3O[C@H](CO)[C@@H](O)[C@H](O)[C@H]3O)c(OC)c2)cc1OC [Forsythin] | -0.14 °C |
| COc1cc2c(Oc3ccc(NC(=O)C4(C(=O)Nc5ccc(F)cc5)CC4)cc3F)ccnc2cc1OCCCN1CCOCC1 | 1.7 °C |
| N#Cc1c(NC(=O)c2cccc3ccccc23)sc2c1CCCC2 [JNK Inhibitor IX] | 0.46 °C |
| C#Cc1cccc(Nc2ncnc3cc4c(cc23)OCCOCCOCCO4)c1 [Icotinib] | 0.38 °C |
| CN1CCN(Cc2ccc(NC(=O)Nc3ccc(Oc4ccnc(N)n4)cc3)cc2C(F)(F)F)CC1 | 6.72 °C |
| N[C@@H]1CCCN(c2c(/C=C3\SC(=O)NC3=O)cccc2-c2ccccc2)C1 | 0.61 °C |
| Cc1c[nH]c(/C=C2\C(=O)Nc3ccccc32)c1CCC(=O)O | 0.43 °C |
| N=C(N)NC(=N)NCCc1ccccc1 [Phenformin HCl] | -0.08 °C |
| Cc1cc(C)c(/C=C2\C(=O)Nc3ccccc32)[nH]1 [Semaxanib (SU5416)] | 0.32 °C |
| Nc1nc(N)c2nc(-c3cccc(O)c3)c(-c3cccc(O)c3)nc2n1 | 0.63 °C |
| COc1cc(Nc2ncc3c(n2)-c2ccc(Cl)cc2C(c2c(F)cccc2OC)=NC3)ccc1C(=O)O [Alisertib (MLN8237)] | 0.09 °C |
| O=C(Nc1cccnc1)c1cc(-c2ccnc(F)c2)ccc1OCc1ccccc1 | 0.25 °C |
| Nc1ncnc2n[nH]c(Nc3ccc(F)cc3)c12 | 0.32 °C |
